Reference: PubChem BioAssay (NCI)
Compounds without any hit were thinned out: in the full panel of roughly 79,000, 15% have a hit. Active and inactive are the calls of the source. Rule as the data show it: active = growth inhibition above about 70%; inactive = the rest.

Columns and labels:
[1] = NCI Yeast Anticancer Drug Screen. Data for the rad50 strain (AID 155);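 also: 0% = growth of vehicle-only cultures of the same strain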; details: S. cerevisiae rad50 strain growth inhibition; at 50.0 µM; hits give high values
Summary of the method: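 A DNA repair-deficient yeast mutant serves as the test organism; compound-induced growth inhibition is calculated against vehicle-treated cells.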

[2] = NCI Yeast Anticancer Drug Screen. Data for the mec2-1 strain (AID 157); details: S. cerevisiae mec2-1 strain, at 50.0 µM, hits give high values
Summary of the method: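 Strain: mec2-1 (DNA repair/cell cycle alteration). Compound exposure, then growth measured; inhibition expressed relative to vehicle.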

[3] = NCI Yeast Anticancer Drug Screen. Data for the sgs1 mgt1 strain (AID 161);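 also: 0% = growth of cultures given vehicle only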; details: S. cerevisiae sgs1 mgt1 strain, at 50.0 µM, hits give high values
Summary of the method: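 Inhibition of yeast growth, normalised to vehicle-treated controls, is reported for a strain bearing genetic alterations in DNA damage repair.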

[4] = NCI Yeast Anticancer Drug Screen. Data for the cln2 rad14 strain (AID 165);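 also: 0% = growth equal to vehicle treated cultures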; details: S. cerevisiae cln2 rad14 strain, at 50.0 µM, hits give high values
Summary of the method: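 Compounds are applied to the cln2 rad14 yeast strain, and growth is then compared with that of vehicle-treated cultures to give inhibition.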

[5] = NCI Yeast Anticancer Drug Screen. Data for the bub3 strain (AID 167); details: S. cerevisiae bub3 mutant strain, at 50.0 µM, hits give high values
Summary of the method: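 Inhibition values come from growth of compound-treated mutant yeast normalised to vehicle-treated controls.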

[6] = NCI Yeast Anticancer Drug Screen. Data for the mlh1 rad18 strain (AID 175); details: S. cerevisiae mlh1 rad18 strain growth inhibition; at 50.0 µM; hits give high values
Summary of the method: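 Read-out is yeast growth inhibition, calculated against vehicle-only controls. The compound was applied to a strain engineered with DNA damage repair alterations.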

Measured: growth inhibition

COCOc1ccc(C=O)cc1
inactive: [1] 9.75% | [2] 13.1% | [3] -14.3% | [4] -4.6% | [5] -14.1% | [6] -5.65%

COc1cc(C[S+]2CCCC2)c(SC)cc1C[S+]1CCCC1
inactive: [1] 25.4% | [2] 50% | [3] 40.2% | [4] 27.5% | [5] 24.1% | [6] 23.1%

O=C(NCC1(O)CCCCC1)c1ccccc1
inactive: [1] 3.65% | [2] -14.2% | [3] -5.55% | [4] -8.35% | [5] 3.8% | [6] 1.3%

O=[N+]([O-])C(C(Cl)=C(Cl)Cl)=C(n1nnc2ccccc21)n1nnc2ccccc21
inactive: [1] 40.6% | [2] 34.9% | [3] 25.3% | [4] 27.1% | [5] 19% | [6] 21.1%

CCCCCCCCCCCC(=O)Nc1ccc(C(C)C)cc1
inactive: [1] 4.75% | [2] -7.6% | [3] -13.3% | [4] 18.3% | [5] 21.2% | [6] -12.8%

Nc1ccc(CC(=O)O)cc1
inactive: [1] 28.6% | [2] -10.7% | [3] -26.4% | [4] -47.2% | [5] 7.25% | [6] 0.05%

c1ccc(CN2CCc3ncnc(Nc4ccccc4)c3C2)cc1
inactive: [1] -13.4% | [2] 1.25% | [3] 5.5% | [4] -16.8% | [5] 4.75% | [6] -5.05%

CC(C)(C)C(=O)OCn1cc2c(=O)[nH]cnc2n1
inactive: [1] 11.9% | [2] 8.1% | [3] 28.6% | [4] -3.75% | [5] -8.7% | [6] 9.15%

CC(=O)c1cccc(NC(=O)Nc2cccc(O)c2)c1
inactive: [1] 4.5% | [2] 19.9% | [3] -5.35% | [4] 7% | [5] 56.1% | [6] -0.25%

O=C1CSC(c2ccc(Cl)c(Cl)c2)N1c1nncs1 (configuration not stated)
inactive: [1] -18.7% | [2] 11.8% | [3] 17.1% | [4] 10.4% | [5] 14.7% | [6] 23.4%

c1ccc(-c2nc3ccccc3nc2SCc2cccnc2)cc1
inactive: [1] 14.4% | [2] -18.1% | [3] -19.7% | [4] -18.2% | [5] -30.8% | [6] -9.8%

CCC(Nc1ncnc2nc[nH]c12)C(=O)O (configuration not stated)
inactive: [1] -7.5% | [2] -14.2% | [3] -17.4% | [4] -20.4% | [5] -23.6% | [6] 14%

COC(=O)c1c(C(=O)Nc2ccccc2)c(-c2ccccc2)n(NC(N)=O)c1C
inactive: [1] 8.35% | [2] 3.25% | [3] 4.2% | [4] -17.4% | [5] -1.75% | [6] 17%

C=CCOC(=O)Nc1ccc(C)c(NC(=O)OCC=C)c1
inactive: [1] -28.3% | [2] -45% | [3] -9.1% | [4] -25.5% | [5] -12.6% | [6] -33.1%

COC(=O)c1c(C)c(C)cc(C)c1C
inactive: [1] -0.9% | [2] -13.2% | [3] -4.1% | [4] 11.7% | [5] -7.1% | [6] -9.5%

CCOC(=O)/C(=C(/N)C1OC(COC(c2ccccc2)(c2ccccc2)c2ccccc2)C2OC(C)(C)OC12)C1CC(=O)N(C)C1=O (configuration not stated)
inactive: [1] -4.35% | [2] 16.1% | [3] 12.7% | [4] -27.8% | [5] -7.35% | [6] 41.5%

CC(=O)O[C@H]1CC(C)(C)C(=C=C/C(C)=C/C=C/C=C/C=C(C)/C=C2C=C(/C=C/[C@@]34O[C@]3(C)C[C@@H](O)CC4(C)C)C(=O)O/2)[C@](C)(O)C1
inactive: [1] 9.55% | [2] 32.5% | [3] 0.9% | [4] 6.2% | [5] 3.6% | [6] 3.95%

CCC(=O)OCC(C)COC(=O)CC
inactive: [1] 9.55% | [2] 11.8% | [3] 4.1% | [4] 1.05% | [5] -8.4% | [6] -5.25%

O=c1cc[nH]c2c(Cl)cccc12
inactive: [1] -8.15% | [2] -20.9% | [3] -5.05% | [4] 0.95% | [5] 2% | [6] -2.9%

BrC12c3ccccc3C(Br)(c3ccccc31)c1ccccc12
inactive: [1] 5.95% | [2] 5.6% | [3] -3.15% | [4] -7.4% | [5] -5.3% | [6] 6.2%

Cc1ccc(NC(=O)CC(=O)CC(C)C)cc1C
inactive: [1] -22.2% | [2] -24.8% | [3] -17.4% | [4] 0.75% | [5] -37% | [6] -10.8%

CCc1nc2c(c(=O)[nH]1)C(c1ccc(Cl)cc1)C(C)(C)O2 (configuration not stated)
inactive: [1] -1.2% | [2] -22.6% | [3] -17.4% | [4] 4.45% | [5] 1.1% | [6] -7.4%

CCNC(CC(N)=O)C(=O)O (configuration not stated)
inactive: [1] -22.1% | [2] -3.75% | [3] 0.15% | [4] -4.05% | [5] -26.4% | [6] -11.6%

CCOC(=O)C(CN1CCN(CC(NC=O)(C(=O)OCC)C(=O)OCC)CC1)(NC=O)C(=O)OCC
inactive: [1] -17.1% | [2] -28.3% | [3] -11.9% | [4] -0.5% | [5] 1.15% | [6] -30.1%

CCCCc1noc(N)c1SCC
inactive: [1] 5.45% | [2] 9.5% | [3] 1.2% | [4] -39.6% | [5] -9.2% | [6] 3.7%

Cc1ccc([N+](=O)[O-])cc1N1CCNC1=O
inactive: [1] 8.05% | [2] -17.2% | [3] -12.2% | [4] -62.7% | [5] 9% | [6] -21.9%

COC(=O)C(C)(N)Cc1ccc(O)c(C)c1 (configuration not stated)
inactive: [1] 3.6% | [2] 10.8% | [3] 0.5% | [4] -10.3% | [5] -4.05% | [6] -9.9%

ClCC(OCc1ccccc1)OCc1ccccc1
inactive: [1] -21.6% | [2] 4.8% | [3] -4.45% | [4] -36% | [5] 12.4% | [6] 17.1%

O=C1CCC2(c3ccccc3)Nc3ncccc3N12 (configuration not stated)
inactive: [1] 33% | [2] 2.8% | [3] 6.6% | [4] 3.85% | [5] 23% | [6] 27.8%

CCc1cccc2[nH]c3cc([N+](=O)[O-])ccc3c12
inactive: [1] 12% | [2] -13.8% | [3] 2.5% | [4] -22.8% | [5] -0.4% | [6] 15.7%

CCCCCCC(O)CCCCCCCCCCC(=O)OC (configuration not stated)
inactive: [1] 33.1% | [2] 4.5% | [3] 20.6% | [4] -26.4% | [5] 12.8% | [6] 33.8%

Oc1ccc2c(c1)CCC2
inactive: [1] 25% | [2] -1.95% | [3] -1.3% | [4] 8% | [5] -10.8% | [6] -19.6%

COc1ccc(CCN2C(=O)C(=O)N(c3ccc(Cl)c(Cl)c3)C2=O)cc1OC
inactive: [1] 3.05% | [2] -0.25% | [3] 11.5% | [4] 14.3% | [5] -4.35% | [6] 13%

C/C(=N\NC(=S)Nc1ccc(S(=O)(=O)O)cc1)c1ccccn1
inactive: [1] 21.3% | [2] 18.4% | [3] 34.5% | [4] 19.1% | [5] 33.2% | [6] 50.5%

CCN(CC)C(=S)N=N/C(C)=C1/C=CC=CN1O
active: [6] 74%
inactive: [1] 1.4% | [2] 0.4% | [3] 14.6% | [4] 13.6% | [5] 16.2%

CCCN1C(=O)CC(NC(C)=O)C1=O (configuration not stated)
inactive: [1] -2.85% | [2] 6.45% | [3] 8.1% | [4] -17.9% | [5] -5.85% | [6] 9.65%

CCOC(=O)c1cc2c(oc1=O)-c1cc(C)ccc1OC2C (configuration not stated)
inactive: [1] -9.45% | [2] -14.8% | [3] 8.75% | [4] -40.6% | [5] -38.4% | [6] 11.1%

COC(=O)C1C(C(=O)OC)C2(C)C(=O)C1(C)C(c1ccccc1)=C2c1ccccc1 (configuration not stated)
inactive: [1] -0.7% | [2] 2.55% | [3] -5.4% | [4] -12.3% | [5] 1.15% | [6] 5.15%

COC(=O)c1cc(=O)n(C)c2ccc(OC)cc12
inactive: [1] 21.1% | [2] 10.8% | [3] -5.3% | [4] 9.75% | [5] 13.6% | [6] 20.7%

O=C(OCCO)c1ccccc1O
inactive: [1] 2.95% | [2] -0.8% | [3] -34% | [4] 3.3% | [5] -0.9% | [6] 1.35%

N#CCC1C2CC3C(C2=O)C13 (configuration not stated)
inactive: [1] -0.6% | [2] 5.85% | [3] -2.2% | [4] 22.4% | [5] 4.65% | [6] -39.8%

CC1CCCC(C(O)CC2CC(=O)NC(=O)C2)C1O (configuration not stated)
inactive: [1] 17.4% | [2] -3.65% | [3] 3.5% | [4] -29.8% | [5] 1.7% | [6] 4.45%
